Structures are written as SMILES. Among all 310,000 compounds or so, about 14,000 (4.5%) showed an effect of 50% or more. Effects have a minus sign here. The entries come from a sample that favours strong results as a whole.
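Note: peak tail current of the secondary pulse compared with the same well before compound.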

For this experiment, the target named is human ether-à-go-go-related gene (hERG) potassium channel (human, UniProt Q12809). In words: primary screen, population patch clamp on CHO cells stably expressing hERG; higher = less effect of the substance.
human ether-à-go-go-related gene (hERG) potassium channel, sequence (Q12809 whole entry, looked up): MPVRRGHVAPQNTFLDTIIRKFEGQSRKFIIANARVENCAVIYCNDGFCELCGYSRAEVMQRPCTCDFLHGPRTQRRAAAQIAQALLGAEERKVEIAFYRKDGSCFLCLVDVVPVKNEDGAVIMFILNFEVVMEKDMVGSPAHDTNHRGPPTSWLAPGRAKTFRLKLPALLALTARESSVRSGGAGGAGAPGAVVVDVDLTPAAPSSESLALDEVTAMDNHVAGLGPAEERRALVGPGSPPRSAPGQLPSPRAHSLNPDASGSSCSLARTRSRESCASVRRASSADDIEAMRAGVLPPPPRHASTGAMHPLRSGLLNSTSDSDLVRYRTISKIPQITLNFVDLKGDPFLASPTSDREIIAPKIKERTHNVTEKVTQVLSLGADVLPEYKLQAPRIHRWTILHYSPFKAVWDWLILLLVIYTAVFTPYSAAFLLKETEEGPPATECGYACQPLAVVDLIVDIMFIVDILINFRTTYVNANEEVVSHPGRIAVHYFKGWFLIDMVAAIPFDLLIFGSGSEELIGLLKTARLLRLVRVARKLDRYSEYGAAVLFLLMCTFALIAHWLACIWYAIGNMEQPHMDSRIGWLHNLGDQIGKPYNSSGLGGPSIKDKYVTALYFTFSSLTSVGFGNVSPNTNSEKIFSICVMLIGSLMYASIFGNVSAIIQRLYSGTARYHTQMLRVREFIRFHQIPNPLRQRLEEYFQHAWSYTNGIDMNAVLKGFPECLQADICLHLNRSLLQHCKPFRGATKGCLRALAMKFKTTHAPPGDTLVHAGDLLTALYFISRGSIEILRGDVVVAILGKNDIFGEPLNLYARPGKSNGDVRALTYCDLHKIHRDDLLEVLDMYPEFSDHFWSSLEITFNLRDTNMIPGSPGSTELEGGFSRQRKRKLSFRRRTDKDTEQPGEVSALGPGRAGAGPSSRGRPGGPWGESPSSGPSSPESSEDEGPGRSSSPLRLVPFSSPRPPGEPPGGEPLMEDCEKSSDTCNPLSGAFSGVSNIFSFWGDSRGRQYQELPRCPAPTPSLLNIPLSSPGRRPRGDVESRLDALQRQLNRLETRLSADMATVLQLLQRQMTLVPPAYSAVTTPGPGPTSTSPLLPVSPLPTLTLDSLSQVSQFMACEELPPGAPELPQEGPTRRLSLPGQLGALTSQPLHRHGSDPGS
As for `Cc1cc(NO)c(C(C)C)cc1N=O`, the “hERG current change (%, negative = inhibition) at 10uM” value is -2.87%.
The same measure for `Fc1ccc(C2c3cccn3CCN2C(=S)Nc2cccc(F)c2)cc1` (centres unmarked): 6.02%; for `Cn1cc(/C=N/NC(=O)c2cccc([N+](=O)[O-])c2)c2ccccc21`: 14.8%; for `O=C(c1ccc2c(=O)n(Cc3ccccc3Cl)c(=S)[nH]c2c1)N1CCCC1`: 4.9%.
The same measure for `Cc1ccc(C)c(OCCC(=O)NCCc2ccc(S(N)(=O)=O)cc2)c1`: 10.7%; for `COC(=O)c1ccccc1NC(=O)CSc1nnc(-c2cccc(NC(C)=O)c2)n1C`: -3.68%.
The same measure for `Cc1ccc(OCc2n[nH]c(=S)n2C2CCCCC2)cc1`: 21%.
`CSc1ccc(CN2CCC(n3nccc3NC(=O)CCCc3ccccc3)CC2)cc1`: the “hERG current change (%, negative = inhibition) at 10uM” value is on record as -82.5%.
With `Cc1ccsc1C1C(C#N)=C(N)OC2=C1C(=O)CC(C)(C)C2` (centres unmarked), the “hERG current change (%, negative = inhibition) at 10uM” value is -6.69%.
Under `CCSc1nnc(NC(=O)[C@@H](NC(=O)c2ccccc2F)C(C)C)s1` stands -8.27%.
Under `COc1ccc(CC2(CO)CCN(C(C)COc3ccccc3)CC2)cc1` (centres unmarked) stands -82%; under `CC(=O)N1CCc2cc(S(=O)(=O)NC(CC(C)C)C(=O)N3CCn4c3nc3ccccc34)ccc21` (centres unmarked), -60%.
Under `O=C(COC(=O)C1CC(=O)N(Cc2ccccc2)C1)Nc1ccc2c(c1)OCO2` (centres unmarked) stands 5.98%; under `CCN1CCN(Cc2cc(Br)cc(OC)c2O)CC1`, -20.4%; under `CC1(C(=O)N/N=C/c2ccc3c(c2)OCO3)CC1(Br)Br` (centres unmarked), -5.57%.
In the case of `COCCn1c(SCC(=O)Nc2cc(C)on2)nnc1-c1ccco1`, the “hERG current change (%, negative = inhibition) at 10uM” value turned out to be -4.67%.
Under `CNCC(=O)Nc1ccc(Cl)c(C(F)(F)F)c1` stands 17.6%.
Under `CC(=O)c1c(N2CCN(c3ccc(F)cc3)CC2)nc(=S)n(-c2ccccc2)c1C` stands -75%; under `CCCc1nnc(NC(=O)CCC(=O)N2CCN(CCOc3ccc(C)cc3)CC2)s1`, -51.2%; under `CC(=O)Nc1ccc(S(=O)(=O)NCC2CCC(C(=O)N3CCCCCC3)CC2)cc1` (centres unmarked), 5.67%.
For `CCN1CCN(Cc2cc(=O)oc3ccc(Cl)cc23)CC1`, the “hERG current change (%, negative = inhibition) at 10uM” value turned out to be -15%.
Consider `CC(=O)Nc1ccc(NC(=O)c2ccc(-c3ccc([N+](=O)[O-])cc3)o2)cc1`, for which the “hERG current change (%, negative = inhibition) at 10uM” value turned out to be -14.5%.
Under `CC(=O)N1CCN(Cc2nc3cc(Cl)ccc3c(=O)[nH]2)CC1` stands -31.7%.
The same measure for `CCOC(=O)C1=C(c2ccccc2)OC(N)=C(C#N)C1c1cccs1` (centres unmarked): 3.11%; for `O=C(CN1CCC(n2nnc3ccccc32)CC1)NCc1cccs1`: -60.2%.
The same measure for `CSc1nccc(N/N=C/c2ccccc2)n1`: 23.9%; for `Cc1ccc2nc(-c3ccc(SCC(=O)Nc4ccc5c(c4)OCCO5)nc3)[nH]c2c1`: -5.51%; for `Cc1cccn2c(=O)c3cc(C(=O)NCC4CCCO4)c(=N)n(CCc4ccccc4)c3nc12` (centres unmarked): -76.7%.
With `Cc1cccc(C)c1NC(=O)CNC(=O)C1CCCC1`, the “hERG current change (%, negative = inhibition) at 10uM” value was determined as 2.19%.
The same measure for `CC(=O)NCCn1c(SCC(=O)Nc2ccc(C)cc2)nc2ccccc2c1=O`: 5.81%; for `O=C(CN1CCN(CC(=O)Nc2cccc(F)c2)CC1)NCC1(N2CCOCC2)CCCCC1`: -27%.
The same measure for `Cc1cc(C)n(-c2nc(NC(C)(C)C)nc(NC(C)(C)C)n2)n1`: -6.46%; for `O=C(CN(C(=O)CCC(=O)Nc1ccccn1)c1ccc2c(c1)OCO2)NCc1ccc(F)cc1`: 9.42%.
Under `Cc1ccc(/C(O)=C2/C(=O)C(=O)N(c3ccccn3)C2c2ccc([N+](=O)[O-])cc2)cc1` (centres unmarked) stands 8.83%.
In the case of `COc1ccc2nc(NC(=O)CSc3nnc(C)n3N)sc2c1`, the “hERG current change (%, negative = inhibition) at 10uM” value was 0.177%.
The same measure for `O=C(NC1CCCCC1)Oc1ccccc1`: 17.2%; for `O=C(NCc1ccncc1)c1cn(-c2ccccc2)nc1-c1cccnc1`: -62%; for `Cc1cc(C)n(CC(O)CN(c2ccccc2)S(=O)(=O)c2ccccc2)n1` (centres unmarked): 7.17%.
